Screening data (PubChem)
AmpC inh det – blocks E. coli AmpC beta-lactamase in presence of detergent; P00811; purified AmpC, nitrocefin hydrolysis with detergent; Potency, µM (doses to about 28.7 µM); hit rate 0.09% among 71,000; AID 584; active = well fitted curve in the direction sought with a large enough effect; inconclusive = small, poorly fitted or top-dose-only effect
Target sequence (P00811 whole entry, looked up): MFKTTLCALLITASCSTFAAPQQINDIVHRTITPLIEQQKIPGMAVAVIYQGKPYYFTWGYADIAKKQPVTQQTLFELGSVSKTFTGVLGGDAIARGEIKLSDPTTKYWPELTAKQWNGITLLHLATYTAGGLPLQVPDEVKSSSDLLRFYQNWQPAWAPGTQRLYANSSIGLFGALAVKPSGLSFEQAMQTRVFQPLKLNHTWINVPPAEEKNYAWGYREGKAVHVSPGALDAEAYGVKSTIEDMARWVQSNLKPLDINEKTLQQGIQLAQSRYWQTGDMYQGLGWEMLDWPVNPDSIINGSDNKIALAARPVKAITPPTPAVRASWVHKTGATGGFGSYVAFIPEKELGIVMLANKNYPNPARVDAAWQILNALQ
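E. coli AmpC (5.3 nM) in 20 mM phosphate pH 7.0 with 0.01% Triton X-100, preincubated 15 min RT with compound; nitrocefin (2 uL of 800 uM stock) hydrolysis followed by 480 nm absorbance every 20 s over 4 min.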
SmPrx2 inh – blocks S. mansoni peroxiredoxin 2 enzymatic activity; hit rate 0.07% among 65,000; S. mansoni Prx2 activity coupled to TGR/GSH (TGR is thioredoxin glutathione reductase), NADPH fluorescence loss, qHTS; Potency, µM
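Prx2 inhibition was measured as reduced NADPH consumption when electrons flowed from NADPH through TGR and glutathione to Prx2 and H2O2. Plates were read kinetically over 8 min; enzyme reagents were held at 4 deg C during dispensing.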
LT uptake inh – inhibitors of anthrax lethal toxin internalization | Cells, anthrax lethal toxin internalization, FRET ratio (460/530) | Potency, µM (doses to about 40 µM), usual class: inhibitors | hit rate 0.67% among 70,000; also: nearly all actives have a fitted effect of over 50% in size
AmpC inh no det – inhibitors of E. coli AmpC beta-lactamase without detergent. P00811. AmpC nitrocefin hydrolysis, absorbance 480 nm, no detergent. Potency, µM (titrated, usually from 28.7 µM). hit rate 1.8% among 71,000. AID 585
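Enzyme, pH 7.0 phosphate. Compound titrations were pre-incubated with AmpC for 15 min at room temperature before nitrocefin (stock 800 uM) addition; product formation was recorded at 480 nm every 20 s for 4 min.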
Hits are given with their value; . = inactive; ? = inconclusive; / = not tested or not shown; ! = not confirmed by another sample; [ ] = dose if it differs, or a comment. This is a sample that favours compounds with a hit; in the whole collection about 2.4% have one here. Unless noted, calls follow the shape of the full dose curve.

SMILES	AmpC inh det	SmPrx2 inh	LT uptake inh	AmpC inh no det
COc1ccccc1Nc1nc(-c2cccs2)cs1	.	/	?	7.9µM[single pt active]
Cc1ccccc1CNc1nc(N)n(-c2ccccc2)n1	.	.	.	3.98µM[single pt active]
O=C(CCOc1ccccc1)OCC(=O)c1cc2ccccc2o1	.	.	.	0.631µM
CN(C)c1ccnc(SCc2ccccc2Cl)c1C#N	.	.	7.94µM	.
O=C1c2ccccc2C(Nc2ccc(F)c(Cl)c2)N1c1ccccn1 (stereo unspecified)	.	.	.	3.98µM[single pt active]
Cc1ccc(NC(=O)CC2Oc3ccccc3NC2=O)c(C)c1 (stereo unspecified)	.	.	.	3.98µM[single pt active]
O=C1C(SCCO)=C(SCCO)C(=O)c2ccccc21	.	.	3.98µM	.
Nc1ncn([C@H]2O[C@@H](CO)[C@@H](O)[C@@H]2O)c(=O)n1	.	.	.[3.58 µM]	.
CC(C)N(Cc1nc(-c2ccccc2)no1)C(=O)Cc1ccccc1	.	.	.	4µM[single pt active]
COC(=O)c1nc2n(n1)C(c1cccc(Cl)c1)C1=C(CC(C)(C)CC1=O)N2 (stereo unspecified)	.	.	.	3.98µM[single pt active]
Oc1ccc2c3c1O[C@@H]1c4[nH]c5c(c4C[C@@]4(O)[C@@H](C2)N(CC2CC2)CC[C@]314)C[C@]1(O)[C@@H]2Cc3ccc(O)c4c3[C@@]1(CCN2CC1CC1)[C@H]5O4	.	.	.	.
COc1ccc(-n2c(Cc3cc(=O)[nH]c(=O)[nH]3)nnc2SCC(=O)N2CCC(C)CC2)cc1	.	.	.	3.98µM[single pt active]
Cc1nc2ccc(S(=O)(=O)NCC(=O)N3CCC(N4CCCCC4)CC3)cc2s1	.	.	.	.
Cc1ccc(C)c(-n2c(Cc3cc(=O)[nH]c(=O)[nH]3)nnc2SC(C)C)c1	.	.	.	3.98µM[single pt active]
CCCCOC(=O)C1C2C=CC3(CN(CCc4ccccc4)C(=O)C13)O2 (stereo unspecified)	.	.	.	3.98µM[single pt active]
O=C(O)CCCCn1cnc2c(=S)nc[nH]c21	.[5.75 µM]	.	.[8 µM]	.[5.75 µM]
CC(C)(C)C(=O)[C@@H]1[C@@H]2C(=O)N(c3ccc4c(c3)OCCO4)C(=O)[C@@H]2C2c3ccccc3C=CN21 (stereo partly specified)	.	.	1.26µM	.
CCNc1nc(C)cc(COC)c1C#N	.	/	.	.
CCOc1ccc(-n2c(Cc3cc(=O)[nH]c(=O)[nH]3)nnc2SCC(=O)NC2CCCC2)cc1	.	.	.	?
O=C(O)C1CC2(C1)CC(C(=O)O)C2 (stereo unspecified)	.[5.75 µM]	.	.[8 µM]	.[5.75 µM]
C[N@+]1(CCC(=O)c2ccccc2)CC[C@H]2CC[C@H](C2)C1	.[5.75 µM]	.	.[8 µM]	.[5.75 µM]
CC(CCc1nc2ccccc2s1)(c1ccc(O)cc1)c1ccc(O)cc1	.[5.75 µM]	.	.[8 µM]	.[5.75 µM]
CCCSc1nc(C)cc(=O)[nH]1	.	.	.	.
C[C@@H]1C(=O)N(C)C(=O)c2nc[nH]c21	.	.	.	.
O=C(NC1CCCCCC1)C1CCN(S(=O)(=O)c2cccc3cccnc23)CC1	.	.	.	.
SMILES	AmpC inh det	SmPrx2 inh	LT uptake inh	AmpC inh no det
Cc1ccc(S(=O)(=O)Nc2ccc3nc(N)sc3c2)cc1	.	.	.	10µM
CNCCCC12CCC(c3ccccc31)c1ccccc12	.	.	5.01µM!	.
CC(C)N(Cc1nc(-c2ccccc2)no1)S(=O)(=O)c1ccccc1	.	.	?	3.98µM[single pt active]
CCn1c2ccccc2c2nnc(SCc3ccccc3)nc21	.	.	?	3.98µM[single pt active]
COc1cccc(-n2c(Cc3cc(=O)[nH]c(=O)[nH]3)nnc2SCC(=O)N2CCCCCC2)c1	.	.	.	3.98µM[single pt active]
C[C@@H](O)[C@H]1C(=O)N2C(C(=O)O)=C(S[C@@H]3CN[C@H](C(=O)N(C)C)C3)[C@H](C)[C@H]12	.	.	0.501µM	.
CCOC(=O)N1CCN(c2c(NCc3cccs3)c(=O)c2=O)CC1	.	.	.	3.98µM[single pt active]
NC(=O)c1cn(-c2ccccc2)nc1-c1cccnc1	.	.	.	.
O=[N+]([O-])c1ccc2ncccc2c1CCc1c([N+](=O)[O-])ccc2ncccc12	.[5.75 µM]	.	.[8 µM]	.[5.75 µM]
CCOc1cccc(-c2nnc3sc(COc4ccc(Cl)cc4)nn23)c1	.	.	.	7.9µM
CC(C)N(Cc1nc(-c2ccc(Cl)cc2)no1)C(=O)CCC1CCCC1	.	.	?	4µM[single pt active]
